# From PubChem BioAssay (NCATS)
# Inconclusive results are not listed. The source made the active and inactive calls. Calls follow the shape of the dose curve; as a rule, active = well fitted curve in the direction sought with a large enough effect; inconclusive = small, poorly fitted or top-dose-only effect, or another doubt; inactive = no such curve, though single readings can be large; an effect the other way counts as inactive or inconclusive.
# What was measured:
# [1] = NS1 protein of Zika virus - qHTS assay to identify small molecule inhibitors in human HEK 293 cells (AID 1347053); also: series mostly up to about 46 µM; nearly all actives have a fitted effect of over 55% in size
# Procedure, shortened: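 Compound-treated (1 h pre-infection) HEK 293 cells infected with ZIKV MR766, MOI = 0.5; after 24 h at 37 C, NS1 read by TR-FRET; data normalized to uninfected and infected controls.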
# [2] = qHTS of pediatric cancer cell lines to identify multiple opportunities for drug repurposing: Primary screen for DAOY cells (AID 1347090); also: nearly all actives have a fitted effect of over 55% in size; also: potency is read from the fitted curve at half-maximal effect
# Procedure, shortened: (§1)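 Viability measured as metabolically active cells via CellTiter-Glo luminescence following 48 hours of compound exposure, 11-point dilutions in confirmatory testing. 500-1,000 cells/well plated 5 hours before dosing; controls were DMSO and 2.3 µM bortezomib.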
# [3] = qHTS of pediatric cancer cell lines to identify multiple opportunities for drug repurposing: Primary screen for A673 cells (AID 1347092); also: nearly all actives have a fitted effect of over 45% in size; also: potency is read from the fitted curve at half-maximal effect
# Procedure, shortened: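 Luminescence from CellTiter-Glo, taken after 15 min at room temperature, served as the proxy for metabolically active cells following 48 h treatment. Both potency and efficacy were taken from curves fitted to the titration data.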
# [4] = qHTS of pediatric cancer cell lines to identify multiple opportunities for drug repurposing: Primary screen for SK-N-MC cells (AID 1347093); also: potency is read from the fitted curve at half-maximal effect
# Procedure, shortened: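 Metabolically active cells were quantified by ATP-dependent luminescence (CellTiter-Glo, 15 min at room temperature) following 48 h treatment. Cells had been plated at 500-1,000 per well and settled for 5 h beforehand.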
# [5] = qHTS of pediatric cancer cell lines to identify multiple opportunities for drug repurposing: Primary screen for U-2 OS cells (AID 1347096); also: nearly all actives have a fitted effect of over 50% in size; also: potency is read from the fitted curve at half-maximal effect
# Procedure, shortened: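 Viability after 48 h compound treatment at 37C, 500-1,000 cells/well, read as ATP luminescence with CellTiter-Glo. Primary screens used 11-point (MIPE, 0.78 nM-46 µM) or 8-point (NPC, 0.59 nM-46 µM) final concentrations; follow-up screens used 11-point dilutions.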
# [6] = qHTS of pediatric cancer cell lines to identify multiple opportunities for drug repurposing: Primary screen for Saos-2 cells (AID 1347097); also: nearly all actives have a fitted effect of over 40% in size; also: potency is read from the fitted curve at half-maximal effect
# Procedure, shortened: (§2)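 500-1,000 cells/well; 5 h pre-incubation 37 °C/5% CO2; compound pinned; 48 h; CellTiter-Glo, 15 min RT; luminescence. MIPE 11-pt from 0.78 nM, NPC 8-pt from 0.59 nM final. Bortezomib 2.3 µM final as positive control.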
# [7] = qHTS of pediatric cancer cell lines to identify multiple opportunities for drug repurposing: Primary screen for SJ-GBM2 cells (AID 1347091); also: potency is read from the fitted curve at half-maximal effect
# Procedure, shortened: as §1
# [8] = qHTS of pediatric cancer cell lines to identify multiple opportunities for drug repurposing: Primary screen for TC32 cells (AID 1347089); also: nearly all actives have a fitted effect of over 60% in size; also: potency is read from the fitted curve at half-maximal effect
# Procedure, shortened: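 qHTS, TC32, 48 h drug treatment, CellTiter-Glo luminescence as a proxy for metabolically active cells; primary top concentration 46 µM (MIPE 11-pt, NPC 8-pt); confirmatory 11-pt.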
# [9] = qHTS of pediatric cancer cell lines to identify multiple opportunities for drug repurposing: Primary screen for NB-EBc1 cells (AID 1347095); also: potency is read from the fitted curve at half-maximal effect
# Procedure, shortened: as §2
# [10] = qHTS of pediatric cancer cell lines to identify multiple opportunities for drug repurposing: Primary screen for SK-N-SH cells (AID 1347098); also: nearly all actives have a fitted effect of over 65% in size; also: potency is read from the fitted curve at half-maximal effect
# Procedure, shortened: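 Cells (500-1,000/well) rested 5 h, then received compounds for 48 h; metabolically active cells were measured by CellTiter-Glo luminescence. Final concentrations spanned up to 46 µM (MIPE, 11-point) or 0.59 nM-46 µM (NPC, 8-point) in primary screens, 11-point in follow-ups.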
# [11] = qHTS of pediatric cancer cell lines to identify multiple opportunities for drug repurposing: Primary screen for BT-37 cells (AID 1347094); also: potency is read from the fitted curve at half-maximal effect
# Procedure, shortened: as §2
Structure (SMILES),Potency [1],Potency [2],Potency [3],Potency [4],Potency [5],Potency [6],Potency [7],Potency [8],Potency [9],Potency [10],Potency [11]
COc1ccc2cc1Oc1ccc(cc1)C[C@H]1c3cc(c(OC)cc3CCN1C)Oc1c(OC)c(OC)cc3c1[C@H](C2)N(C)CC3,inactive,18.7 µM (active),23.5 µM (active),23.5 µM (active),inactive,29.6 µM (active),–,–,–,–,–
Fc1ccc(CNc2ncnc3ccc(F)cc23)cc1,inactive,7.43 µM (active),9.35 µM (active),16.6 µM (active),inactive,–,inactive,–,–,–,–
C[C@@]1(C(=O)Nc2ccc(F)nc2)CCCN1c1nc(Nc2cc(C3CC3)[nH]n2)c2cccn2n1,inactive,–,–,0.001 µM (active),inactive,1.05 µM (active),–,0.165 µM (active),0.0264 µM (active),1.92 µM (active),–
CCC[C@H](N[C@@H](C)C(=O)N1[C@@H]2CCCC[C@H]2C[C@H]1C(=O)O)C(=O)OCC,inactive,inactive,–,3.32 µM (active),inactive,–,–,–,–,–,–
Cc1csc(-c2nnc(Nc3ccc(Oc4ncccc4-c4ccnc(N)n4)cc3)c3ccccc23)c1,inactive,–,14.8 µM (active),0.0037 µM (active),–,–,0.003 µM (active),–,–,–,–
C=C1[C@H](n2cnc3c(=O)[nH]c(N)nc32)C[C@H](O)[C@H]1CO,inactive,–,–,0.0187 µM (active),inactive,–,0.0235 µM (active),–,2.09 µM (active),inactive,21.7 µM (active)
CO[C@H]1/C=C\O[C@@]2(C)Oc3c(C)c(O)c4c(O)c(c(C=NN5CCN(C6CCCC6)CC5)c(O)c4c3C2=O)NC(=O)C(C)=CC=C[C@H](C)[C@H](O)[C@@H](C)[C@@H](O)[C@@H](C)[C@H](OC(C)=O)[C@H]1C,–,0.296 µM (active),0.0296 µM (active),0.0059 µM (active),2.35 µM (active),0.0935 µM (active),inactive,0.523 µM (active),0.001 µM (active),0.0961 µM (active),0.001 µM (active)
O=C(c1ccc(F)c(F)c1Nc1ccc(I)cc1F)N1CC(O)([C@H]2CCCCN2)C1,–,18.7 µM (active),0.0235 µM (active),1.48 µM (active),14.8 µM (active),1.87 µM (active),4.69 µM (active),inactive,1.66 µM (active),6.07 µM (active),1.09 µM (active)
CC[C@H](C)n1cc(C)c2c(C(=O)NCc3c(C)cc(C)[nH]c3=O)cc(-c3ccc(N4CCNCC4)nc3)cc21,–,11.8 µM (active),1.48 µM (active),0.59 µM (active),inactive,18.7 µM (active),–,inactive,inactive,6.07 µM (active),19.3 µM (active)
CCCCC(C=O)NC(=O)C(CC(C)C)NC(=O)OCc1ccccc1 (stereo not drawn),inactive,–,–,–,inactive,inactive,inactive,–,inactive,–,–
CCC(C)SSc1ncc[nH]1 (stereo not drawn),–,18.7 µM (active),18.7 µM (active),3.72 µM (active),inactive,18.7 µM (active),20.9 µM (active),inactive,5.9 µM (active),–,–
CC(C)(O)CC(=O)NCCn1ccc2ncnc(Nc3ccc(Oc4cccc(C(F)(F)F)c4)c(Cl)c3)c21,–,0.469 µM (active),0.372 µM (active),0.743 µM (active),inactive,–,–,inactive,–,–,24.3 µM (active)
C[C@]12CCC3=C4CCC(=O)C=C4CC[C@@H]3[C@H]1CC[C@@]2(O)CC#N,–,inactive,inactive,inactive,inactive,inactive,inactive,inactive,inactive,–,inactive
Cc1cnc(CNC(=O)c2c(=O)c3ccc(N4CCCN(C)CC4)nc3n3c2sc2ccccc23)cn1,inactive,inactive,inactive,–,inactive,inactive,–,–,6.45 µM (active),–,–
O=C(Nc1ccccc1)Nc1ccc(-c2ccc(C(=O)[C@H]3CCC[C@H]3C(=O)O)cc2)cc1,inactive,–,–,1.87 µM (active),inactive,inactive,–,inactive,inactive,–,–
Nc1nc(Cl)nc2c1ncn2[C@@H]1O[C@H](CO)[C@@H](O)[C@H]1F,–,0.0372 µM (active),0.0296 µM (active),0.001 µM (active),inactive,–,0.001 µM (active),0.0234 µM (active),0.001 µM (active),–,0.0485 µM (active)
CN(C)S(=O)(=O)c1ccc2c(c1)C(=Cc1cc3c([nH]1)CCCC3)C(=O)N2,inactive,–,–,3.72 µM (active),inactive,–,–,inactive,–,3.83 µM (active),–
O=C1NC(=O)C(=Cc2ccc(-c3ccc(F)cc3O)o2)S1,inactive,–,–,23.5 µM (active),–,–,–,inactive,5.26 µM (active),–,–
Clc1ccc(C2(c3ccc(-c4cn[nH]c4)cc3)CCNCC2)cc1,–,23.5 µM (active),18.7 µM (active),6.62 µM (active),inactive,4.18 µM (active),5.26 µM (active),–,16.6 µM (active),24.1 µM (active),inactive
Cc1nc(NC(=O)N2CCC[C@@H]2C(N)=O)sc1-c1csc(C(C)(C)C)n1,–,14.8 µM (active),–,0.235 µM (active),–,11.8 µM (active),4.18 µM (active),–,4.69 µM (active),15.2 µM (active),–
CCOC(=O)[C@@H](N)CCC(=O)N[C@@H](CSCc1ccccc1)C(=O)N[C@@H](C(=O)OCC)c1ccccc1,–,inactive,–,–,inactive,inactive,inactive,–,inactive,inactive,inactive
Cc1cccc2c1CC[C@H](CN1CCC(c3c(Cl)cccc3Cl)CC1)C[C@@H]2O,–,inactive,–,9.35 µM (active),–,–,inactive,–,inactive,inactive,30.6 µM (active)

Structure (SMILES),Potency [1],Potency [2],Potency [3],Potency [4],Potency [5],Potency [6],Potency [7],Potency [8],Potency [9],Potency [10],Potency [11]
Oc1cc(O)cc(C=Cc2ccc(O)c(O)c2)c1,–,inactive,18.7 µM (active),5.26 µM (active),inactive,5.26 µM (active),inactive,–,4.18 µM (active),–,–
O=C(c1ccc(C=Cc2n[nH]c3ccccc23)cc1)N1CCNCC1,–,inactive,–,1.18 µM (active),–,–,–,–,3.72 µM (active),–,inactive
CCCCc1ccc(NS(=O)(=O)c2ccc(C)c(C(=O)N3CCN(c4cccc(C)c4C)CC3)c2)cc1,–,–,–,23.5 µM (active),inactive,–,20.9 µM (active),inactive,–,–,–
CC(C)C[C@H](NC(=O)c1cc2ccccc2s1)C(=O)N1CCN(C(=O)[C@H](CO)NS(=O)(=O)c2ccc(Cl)cc2Cl)CC1,–,–,23.5 µM (active),10.5 µM (active),–,14.8 µM (active),18.7 µM (active),inactive,26.4 µM (active),–,15.3 µM (active)
O=C(C=Cc1ccc(O)cc1)c1ccc(O)cc1O,–,–,18.7 µM (active),37.2 µM (active),–,18.7 µM (active),–,inactive,–,6.07 µM (active),–
O=C(Nc1cccc(C(F)(F)F)c1)Nc1cc(S(=O)(=O)NC2CC2)ccc1-c1ccsc1,–,–,–,–,inactive,29.6 µM (active),26.4 µM (active),inactive,23.5 µM (active),inactive,–
NS(=O)(=O)c1ccc(Nc2nc(OCC3CCCCC3)c3[nH]cnc3n2)cc1,–,–,23.5 µM (active),6.62 µM (active),–,16.6 µM (active),26.4 µM (active),inactive,–,–,–
O=S(=O)(NCCNCC=Cc1ccc(Br)cc1)c1cccc2cnccc12,–,–,11.8 µM (active),–,–,16.6 µM (active),11.8 µM (active),–,16.6 µM (active),19.2 µM (active),–
Cn1cnc(-c2cc3nccc(Oc4ccc(NC(=S)NC(=O)Cc5ccccc5)cc4F)c3s2)c1,–,–,29.6 µM (active),–,–,16.6 µM (active),0.0469 µM (active),inactive,–,21.5 µM (active),–
Cc1ccc2c(c1)C(=O)[C@]1(O)CCN(c3ccccc3)C1=N2,–,inactive,–,20.9 µM (active),inactive,inactive,–,–,7.43 µM (active),–,inactive
O=C(Nc1cccc2c(=O)cc(-c3nn[nH]n3)oc12)c1ccc(OCCCCc2ccccc2)cc1,–,inactive,–,–,inactive,–,–,inactive,–,–,–
C#CCN(C)CC1=Cc2ccccc2Oc2ccccc21,–,–,–,–,inactive,–,inactive,inactive,–,inactive,inactive
CCOC(=O)c1c(CSc2ccccc2)n(C)c2cc(Br)c(O)c(CN(C)C)c12,–,inactive,inactive,–,inactive,–,–,inactive,inactive,–,–
CN1CCC[C@H]1CCO[C@](C)(c1ccccc1)c1ccc(Cl)cc1,–,–,–,20.9 µM (active),inactive,–,–,inactive,inactive,30.4 µM (active),inactive
COc1cc2c(cc1Cc1cccc(Cl)c1F)c(=O)c(C(=O)O)cn2[C@H](CO)C(C)C,–,–,–,–,–,–,–,inactive,–,inactive,13.7 µM (active)
NC(=O)c1nnn(Cc2cc(Cl)c(C(=O)c3ccc(Cl)cc3)c(Cl)c2)c1N,–,–,–,23.5 µM (active),inactive,23.5 µM (active),18.7 µM (active),–,–,30.4 µM (active),–
CN(C(Cc1ccc(OS(=O)(=O)c2cccc3cnccc23)cc1)C(=O)N1CCN(c2ccccc2)CC1)S(=O)(=O)c1cccc2cnccc12 (stereo not drawn),–,–,18.7 µM (active),0.418 µM (active),–,–,–,–,–,–,inactive
Clc1ccc(COC(Cn2ccnc2)c2ccc(Cl)cc2Cl)c(Cl)c1 (stereo not drawn),–,–,–,–,–,–,18.7 µM (active),inactive,–,inactive,–
C[C@@H]1[C@H](C)CC[C@]2(C(=O)O)CC[C@]3(C)C(=CC[C@@H]4[C@@]5(C)CC[C@H](O)C(C)(C)[C@H]5CC[C@]43C)[C@@H]12,–,–,–,0.429 µM (active),inactive,9.59 µM (active),–,19 µM (active),13.6 µM (active),17.5 µM (active),inactive
OC(c1cc(C(F)(F)F)nc2c(C(F)(F)F)cccc12)C1CCCCN1 (stereo not drawn),–,inactive,18.7 µM (active),–,–,–,–,inactive,inactive,34.1 µM (active),–
Cc1c(-c2cccc3c(CCCOc4cccc5ccccc45)c(C(=O)O)n(Cc4cccnc4)c23)c(COc2ccc(N3CCN([S+](=O)([O-])N(C)C)CC3)cc2)nn1C,–,23.5 µM (active),23.5 µM (active),10.5 µM (active),inactive,–,–,inactive,–,inactive,–
